This is a sample that favours compounds with a hit; in the whole collection about 2.9% have one here.
SMARCA2 activ = increases SMARCA2 function in MMTV reporter cells. MG213 cells, MMTV-luciferase reporter, dexamethasone, overnight. 1% of 370,000 active. AID 652017. activation, % at 9.1 µM; in the data active means activation above about 7.8%;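 further: 0% = vehicle wells and 100% = reference activator wells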
FXN GAA850 act = frataxin GAA850 promoter activation; 0.56% of 360,000 active; HEK293 lucGAA850 FXN promoter luciferase reporter, 24 h; percent of 10 µM SAHA response; activation, % at 6 µM; AID 540364;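 active means activation above the average of all compounds screened plus 3 SD, cutoff fixed separately per campaign, cut at about 7.5% in these data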;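 further: 0% = DMSO wells and 100% = 10 µM SAHA wells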
proKLK7 act = proKLK7 (human) activation, primary screen; 0.9% of 370,000 active; P49862; purified proKLK7, EDANS-DABCYL substrate fluorescence; 100% is mature enzyme control, 0% vehicle; activation, % at 7 µM; AID 652039;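 active means activation above the mean of all tested compounds plus 3 SD, computed per campaign excluding outliers beyond control limits, cut at about 13% in these data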
Target sequence (P49862 whole entry, looked up): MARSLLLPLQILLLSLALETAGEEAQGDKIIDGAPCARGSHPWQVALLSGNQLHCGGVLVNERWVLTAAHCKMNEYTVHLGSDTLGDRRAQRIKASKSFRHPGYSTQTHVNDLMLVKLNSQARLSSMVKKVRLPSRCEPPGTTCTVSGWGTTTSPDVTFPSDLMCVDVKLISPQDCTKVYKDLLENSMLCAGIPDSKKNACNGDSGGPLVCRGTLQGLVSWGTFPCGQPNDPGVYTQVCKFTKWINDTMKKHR
FAS-TE inh = blocks the thioesterase domain of human fatty acid synthase. inhibition, % at 15 µM. recombinant FAS-TE, OMFH fluorogenic substrate, fluorescence endpoint. 0.67% of 360,000 active. P49327;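 active means compounds whose normalised, plate-corrected inhibition of enzyme fluorescence in the single-dose primary screen is 50% or more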;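 further: 0% = DMSO with enzyme and 100% = substrate without enzyme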
SMARCA2 conf = SMARCA2 activation, confirmation screen. shares compounds with SMARCA2 activ. 30% of 3,500 active. MG213 cells, MMTV-luciferase with dexamethasone, luminescence, overnight; MG213 cells expressing E1A, Rb sequestered; DMSO wells 0%, reference activator 100%. activation, % at 9.1 µM;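 active means activation above its plate's cutoff, the mean activation of tested wells plus 3 SD, cut at about 7.9% in these data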
GAL4-VP16 Luc = activates GAL4-VP16 luciferase, flagging SMARCA2 activator hits. shares compounds with SMARCA2 activ. HEK293 GAL4-VP16 pG5luc reporter, luciferase luminescence; scaled: DMSO wells 0%, SAHA wells 100%. activation, % at 9.1 µM. 41% of 3,500 active;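 active means activation above the solvent-only control well mean plus 3 SD, averaged across control plates, cut at about 5.2% in these data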
Active calls of the source: *.

How did CC(=O)Nc1ccc(C(=O)OCCc2ccccc2)cc1 do in these assays?
SMARCA2 activ: 8.8*; FXN GAA850 act: 1; proKLK7 act: 0; FAS-TE inh: 4; SMARCA2 conf: 6; GAL4-VP16 Luc: 1

How did Fc1ccc(NCc2cn3ccccc3n2)cc1 do in these assays?
SMARCA2 activ: 9.7*; FXN GAA850 act: 5; proKLK7 act: 0; FAS-TE inh: -8; SMARCA2 conf: 7; GAL4-VP16 Luc: 6.3*

How did COC(=O)c1sccc1NC(=O)CC1C(=O)NCCN1C(=O)Nc1ccc(OCc2ccccc2)cc1 (centres undefined) do in these assays?
SMARCA2 activ: -1; FXN GAA850 act: 2; proKLK7 act: 2; FAS-TE inh: 3

Results for COc1ccc(C(=O)NC(=S)NNC(=O)CNC(=O)C2CCCCC2)cc1 ?
SMARCA2 activ: 0; FXN GAA850 act: 1; proKLK7 act: 0; FAS-TE inh: -2

What do the screens show for `Brc1ccc(/C=N/Nc2nc3ccccc3o2)cc1`?
SMARCA2 activ: 9.2*; FXN GAA850 act: 6; proKLK7 act: 0; FAS-TE inh: 3; SMARCA2 conf: 3; GAL4-VP16 Luc: 14*

How did O=C(CCN1CCN(C(=O)c2ccccc2)CC1)c1ccc(Br)cc1 do in these assays?
SMARCA2 activ: -2; FXN GAA850 act: 0; proKLK7 act: 0; FAS-TE inh: 0

What do the screens show for `CCOC(=O)c1ccc(-n2c(CN3CCC(O)CC3)nc3ccc([N+](=O)[O-])cc3c2=O)cc1`?
SMARCA2 activ: 19*; FXN GAA850 act: 1; proKLK7 act: 1; FAS-TE inh: -6; SMARCA2 conf: 9.5*; GAL4-VP16 Luc: 0

How did CCN(CC)CCn1c2ccccc2c2nc3ccccc3nc21 do in these assays?
SMARCA2 activ: 34*; FXN GAA850 act: 7; proKLK7 act: 3; FAS-TE inh: -3; SMARCA2 conf: 111*; GAL4-VP16 Luc: -1

How did COc1ccc(N(CC(=O)Nc2ccc(S(=O)(=O)N3CCOCC3)cc2)S(C)(=O)=O)cc1OC do in these assays?
SMARCA2 activ: 4; FXN GAA850 act: 1; proKLK7 act: 1; FAS-TE inh: -4

How did O=C(Cc1ccccc1)Nc1nnc(-c2cccc([N+](=O)[O-])c2)s1 do in these assays?
SMARCA2 activ: 0; FXN GAA850 act: 3; proKLK7 act: 0; FAS-TE inh: -2

Results for CCCc1ccc(OCc2ccc(C(=O)N/N=C/c3cccnc3)o2)cc1 ?
SMARCA2 activ: 11*; FXN GAA850 act: 6; proKLK7 act: 0; FAS-TE inh: -14; SMARCA2 conf: 6; GAL4-VP16 Luc: 18*

How did CCOC(=O)CNC(=S)N(Cc1ccccc1)Cc1ccccc1F do in these assays?
SMARCA2 activ: -1; FXN GAA850 act: -2; proKLK7 act: 1; FAS-TE inh: 14

What do the screens show for `Nc1ncnc2c1ncn2C1OC(CO)C2OC21` (centres undefined)?
SMARCA2 activ: -6; proKLK7 act: 0; FAS-TE inh: -6

Results for Cc1ccc(C(=O)CNc2cccc([N+](=O)[O-])c2)cc1 ?
SMARCA2 activ: 11*; FXN GAA850 act: 3; proKLK7 act: 0; FAS-TE inh: 12; SMARCA2 conf: 7; GAL4-VP16 Luc: 6.3*

Results for O=C(Nc1ccc(N2CCOCC2)cc1)c1nc2ccccc2s1 ?
SMARCA2 activ: 12*; FXN GAA850 act: 4; proKLK7 act: -1; FAS-TE inh: -5; SMARCA2 conf: 8.5*; GAL4-VP16 Luc: 12*

Results for COc1ccc(C(=O)Nc2ccccc2C(=O)N/N=C/c2ccncc2)cc1OC ?
SMARCA2 activ: 8.5*; FXN GAA850 act: 5; proKLK7 act: 0; FAS-TE inh: -3; SMARCA2 conf: 18*; GAL4-VP16 Luc: 6.0*

What do the screens show for `Cc1ccccc1C(=O)N1CCN(c2ccc(NC(=O)c3ccc([N+](=O)[O-])o3)cc2)CC1`?
SMARCA2 activ: 13*; FXN GAA850 act: 1; proKLK7 act: 0; FAS-TE inh: 1; SMARCA2 conf: -4; GAL4-VP16 Luc: 3

How did COc1ccc(CNC(=O)CCc2ccc(S(=O)(=O)N3CCCCCC3)cc2)cc1 do in these assays?
SMARCA2 activ: -2; FXN GAA850 act: 2; proKLK7 act: -1; FAS-TE inh: 6

How did CCOC(=O)CSC1=NC(=O)/C(=C\c2ccc(Cl)cc2)S1 do in these assays?
SMARCA2 activ: 9.3*; FXN GAA850 act: 3; proKLK7 act: 0; FAS-TE inh: 0; SMARCA2 conf: 5; GAL4-VP16 Luc: 4
